These results are taken from ChEMBL document CHEMBL1201862, “PubChem BioAssay data set” (2004).

Hit rate of the full screen: of about 56,000 sequences, about 5,400 (9.6%) were called active. No stated cut-off is given here; in the data, active = GI50 up to about 1.1 µM and inactive = higher. The entries come from a sample that favours actives as a whole. Entries with a potency or affinity are not part of this list.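 Cultured in 96-well plates, cells were exposed to test compound for 48 hours across five concentrations. GI50: concentration for 50% inhibition of growth.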

This assay concerns K562. Nature of the assay: NCI tumour cell line growth inhibition, 48 h.
“[Bis(aminomethyl)pentamethylenesilane]dichloropaltinum(II), CHEMBL2146202” had a GI50 of 3.47 µM. Then “[Bis(aminomethyl)tetramethylenesilane]dichloropaltinum(II), CHEMBL2146205”, with 10.2 µM; and “[Bis(aminomethyl)tetramethylenesilane]tetrachloropaltinum(IV), CHEMBL2146189”, with 2.57 µM; and “cis-Bis[[(trimethylsilyl)methyl]amino]tetrachloroplatinum(IV), CHEMBL2146191”, with 2.92 µM. Consider “[Bis(aminomethyl)dimethylsilane]tetrachloroplatinum(IV), CHEMBL2146190”, for which the GI50 was 3.78 µM.

“[Bis(aminomethyl)diethylsilane]tetrachloroplatinum(IV), CHEMBL2146203” gave a GI50 of 0.916 µM. Then “[Bis(aminomethyl)pentamethylenesilane]tetrachloropaltinum(IV), CHEMBL2146204”, with 1.79 µM. Then “[Bis(aminomethyl)ethylmethylsilane]tetrachloroplatinum(IV), CHEMBL2146192”, with 1.69 µM; and CISPLATIN, CHEMBL11359, with 5.56 µM; and “[Bis(aminomethyl)dimethylsilane]dichloroplatinum (II), CHEMBL2146201”, with 16.5 µM. For the substance CHLOROTRIPHENYLSTANNANE, CHEMBL515580, the GI50 came out at 0.0256 µM. Then “mu-(1,7-nanodiamine-N,N')bis-(cis-aminedichloroplatimum (II)), CHEMBL2146215”, with 30.7 µM.
